Experimental data reported in PubChem BioAssay (EPA / NIEHS).
Values joined by “and” are separate entries in the source; they are usually repeats but may differ in a detail not shown here. Equal entries are not always repeated. Results filed as inconclusive are left out. Some compounds were tested as several samples or in several runs, with calls that do not always agree. Active and inactive are the calls of the source. How the source made its calls: active means hit-call score of the fitted dose curve at least 0.9, where 1 is the maximum; inconclusive means response in the unintended direction; inactive means score below 0.9.

Experiments:
[1] = ATG_XTT_Cytotoxicity: Cytotoxicity Assessment in the Attagene TRANS-FACTORIAL HepG2 Assay (AID 2283584);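 on AC50: cells exposed to compound for 24 h before reading; active means loss of viability signal versus DMSO baseline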
In short: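 HepG2 human liver cells, transiently transfected with multiple GAL4-UAS reporter units, were dosed and read at 24 h by XTT as cell number. Loss of signal was fitted relative to DMSO negative control baseline.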

[2] = TOX21_p53_BLA_p2_viability: Viability Assessment in the Tox21 HCT-116 p53 Agonism Beta-lactamase Assay, Phase 2 (AID 2283591);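 further: compound exposure lasted 16 h at 37 °C; actives lower the ATP signal meaning cytotoxicity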
In short: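 HCT-116 p53-bla cells (4000/well) rested 5 h at 37C, then received compounds in DMSO (217-fold dilution) for 16 h at 37C, 5% CO2. After the CCF4 read, CellTiter-Glo was added; ATP luminescence was read after 30 min at room temperature.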

[3] = molecular target: Cellular tumor antigen p53 (Homo sapiens) (UniProt P04637); assay: TOX21_p53_BLA_p2_ratio: Tox21 HCT-116 p53 Agonism Beta-lactamase Assay, Ratio, Phase 2 (AID 2283592)
In short: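 HCT116 cells carrying a p53-responsive beta-lactamase reporter were plated, incubated 5 h at 37C, then dosed with compounds in DMSO (217-fold dilution) for 16 h. CCF4-AM substrate was added for 2 h at room temperature; the 460/530 nm emission ratio gave gain-of-signal activity relative to DMSO.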

[4] = TOX21_p53_BLA_p3_viability: Viability Assessment in the Tox21 HCT-116 p53 Agonism Beta-lactamase Assay, Phase 3 (AID 2283593);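 further: cells exposed to compound for 16 h before reading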
In short: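 HCT-116 cells (4000/well) rested 5 h at 37C, then got DMSO compounds by pin tool (217-fold dilution) for 16 h at 37C, 5% CO2. After the bla read, CellTiter-Glo was added and luminescence read at 30 min, room temperature.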

[5] = molecular target: Cellular tumor antigen p53 (Homo sapiens) (UniProt P04637); assay: TOX21_p53_BLA_p3_ratio: Tox21 HCT-116 p53 Agonism Beta-lactamase Assay, Ratio, Phase 3 (AID 2283596)
In short: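 HCT116 p53-bla cells (4000/well) given compound in DMSO (217-fold dilution) after 5 h, incubated 16 h at 37C. CCF4-AM substrate 2 h at room temperature; 460/530 nm emission ratio, gain fitted against DMSO.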

[6] = TOX21_p53_BLA_p4_viability: Viability Assessment in the Tox21 HCT-116 p53 Agonism Beta-lactamase Assay, Phase 4 (AID 2283597);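 further: hits lower the luminescence signal meaning cytotoxicity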
In short: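 HCT116 p53-bla cells (4000/well) rested 5 h at 37C, then received compounds in DMSO (217-fold dilution) for 16 h at 37C, 5% CO2. CellTiter-Glo was added after the CCF4-AM read, and luminescence was read after 30 min at room temperature.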

[7] = molecular target: Cellular tumor antigen p53 (Homo sapiens) (UniProt P04637); assay: TOX21_p53_BLA_p5_ratio: Tox21 HCT-116 p53 Agonism Beta-lactamase Assay, Ratio, Phase 5 (AID 2283599)
In short: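 HCT-116 cells carrying a p53-inducible beta-lactamase reporter were seeded at 4000 cells/well and dosed after 5 h with compound in DMSO (217-fold dilution). After 16 h at 37C, CCF4-AM substrate was added for 2 h, and the 460/530 nm emission ratio was scored as gain-of-signal versus DMSO.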

[8] = TOX21_p53_BLA_p5_viability: Viability Assessment in the Tox21 HCT-116 p53 Agonism Beta-lactamase Assay, Phase 5 (AID 2283600)
In short: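 Cells were plated at 4000/well, rested 5 h at 37C, then given compounds in DMSO (217-fold dilution) for 16 h at 37C, 5% CO2. Following the CCF4-AM beta-lactamase read, CellTiter-Glo was added and luminescence was read after 30 min at room temperature.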

[9] = molecular target: Cellular tumor antigen p53 (Homo sapiens) (UniProt P04637); assay: TOX21_p53_BLA_p4_ratio: Tox21 HCT-116 p53 Agonism Beta-lactamase Assay, Ratio, Phase 4 (AID 2283601)
In short: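 HCT116 cells carrying an inducible beta-lactamase reporter were plated at 4000 cells/well, rested 5 h, then exposed to compounds in DMSO (217-fold dilution) for 16 h at 37C. CCF4-AM substrate was loaded 2 h at room temperature; 460/530 nm emission ratio scored gain-of-signal versus DMSO.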

[10] = Tanguay_ZF_120hpf_MORT_legacy: (Legacy) Oregon State University Tanguay Lab 120 Hour Post-fertilization zebrafish Assay for Mortality (AID 2283633);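 on AC50: fitted as increase in binary mortality versus DMSO negative control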
In short: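 Dechorionated Tropical 5D wild-type zebrafish embryos, one per well from 6 hpf, were statically exposed at 28C in the dark until 120 hpf (0.64% DMSO final). Mortality was scored as present/absent by brightfield microscopy, fitted positively versus DMSO.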

[11] = Tanguay_ZF_120hpf_YSE_legacy: (Legacy) Oregon State University Tanguay Lab 120 Hour Post-fertilization zebrafish Assay for Yolk Sac Edema (AID 2283634)
In short: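 Tropical 5D wild-type embryos, dechorionated with pronase at 4 hpf, were exposed singly from 6 hpf to 120 hpf under static, sealed, dark conditions at 28C with 0.64% DMSO final. Yolk sac edema was scored present/absent by brightfield microscopy.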

[12] = Tanguay_ZF_120hpf_AXIS_legacy: (Legacy) Oregon State University Tanguay Lab 120 Hour Post-fertilization zebrafish Assay for Body Axis Malformation (AID 2283635);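 on AC50: potency for an increased fraction of larvae scored with body axis malformation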
In short: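 Tropical 5D wild-type zebrafish embryos, dechorionated with pronase at 4 hpf, were placed singly in wells at 6 hpf and exposed statically to test chemical (0.64% DMSO final) at 28C until 120 hpf, then scored by brightfield for body axis defects.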

[13] = Tanguay_ZF_120hpf_EYE_legacy: (Legacy) Oregon State University Tanguay Lab 120 Hour Post-fertilization zebrafish Assay for Eye Malformation (AID 2283636);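 further: binary presence or absence of eye malformation scored by brightfield in 120 hpf larvae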
In short: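 Dechorionated wild-type Tropical 5D zebrafish embryos were exposed statically from 6 hpf, one per well, to 120 hpf at 28C in sealed, foil-covered plates with 0.64% DMSO. Eye malformation was scored present/absent by brightfield microscopy against DMSO controls.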

[14] = Tanguay_ZF_120hpf_JAW_legacy: (Legacy) Oregon State University Tanguay Lab 120 Hour Post-fertilization zebrafish Assay for Jaw Malformation (AID 2283638);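 on AC50: active means more embryos with jaw malformation than DMSO controls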
In short: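 Tropical 5D wild-type embryos, dechorionated with pronase at 4 hpf, were placed singly per well at 6 hpf and statically exposed at 28C until 120 hpf (0.64% DMSO final). Jaw malformation scored as present/absent by brightfield microscopy at 120 hpf, analyzed relative to DMSO.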

[15] = Tanguay_ZF_120hpf_OTIC_legacy: (Legacy) Oregon State University Tanguay Lab 120 Hour Post-fertilization zebrafish Assay for Otic Vesicle Malformation (AID 2283639)
In short: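 Tropical 5D wild-type zebrafish embryos statically exposed in 0.64% DMSO at 28C until 120 hpf; 5uM trimethyltin chloride as positive control. Otic vesicle malformation scored present/absent by brightfield; dead embryos not scored; gain fitted versus DMSO.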

[16] = Tanguay_ZF_120hpf_SOMI_legacy: (Legacy) Oregon State University Tanguay Lab 120 Hour Post-fertilization zebrafish Assay for Somite Malformation (AID 2283647)
In short: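 Tropical 5D wild-type zebrafish embryos, dechorionated with pronase at 4 hpf, were placed singly at 6 hpf and statically exposed until 120 hpf at 28C in 0.64% DMSO. Somite malformation was scored present/absent by brightfield microscopy versus DMSO.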

[17] = Tanguay_ZF_120hpf_PE_legacy: (Legacy) Oregon State University Tanguay Lab 120 Hour Post-fertilization zebrafish Assay for Pericardial Edema (AID 2283640);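 on AC50: potency for increased incidence of pericardial edema versus DMSO baseline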
In short: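 Tropical 5D wild-type zebrafish embryos were exposed statically to 120 hpf at 28C, sealed and foil-covered, in 0.64% DMSO final. Pericardial edema was scored present/absent by brightfield microscopy; dead embryos were not scored.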

[18] = Tanguay_ZF_120hpf_BRAI_legacy: (Legacy) Oregon State University Tanguay Lab 120 Hour Post-fertilization zebrafish Assay for Brain Malformation (AID 2283641)
In short: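 Tropical 5D wild-type zebrafish embryos were exposed statically in sealed, foil-covered plates at 28C until 120 hpf, with 0.64% (vol/vol) final DMSO. Brain malformation was scored present/absent by brightfield microscopy, relative to DMSO baseline.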

[19] = Tanguay_ZF_120hpf_PFIN_legacy: (Legacy) Oregon State University Tanguay Lab 120 Hour Post-fertilization zebrafish Assay for Pectoral Fin Malformation (AID 2283648);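 further: each larva judged yes or no for fin defect by brightfield with dead larvae skipped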
In short: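 Tropical 5D wild-type embryos, dechorionated with pronase at 4 hpf, were placed singly in wells at 6 hpf and statically exposed until 120 hpf at 28C, sealed and dark, with 0.64% (vol/vol) final DMSO; pectoral fin malformation scored present/absent.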

[20] = Tanguay_ZF_120hpf_SNOU_legacy: (Legacy) Oregon State University Tanguay Lab 120 Hour Post-fertilization zebrafish Assay for Snout Malformation (AID 2283637)
In short: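 Tropical 5D wild-type zebrafish embryos, dechorionated with pronase at 4 hpf, were exposed singly from 6 hpf to 120 hpf statically at 28C in 0.64% DMSO. Snout malformation was scored present/absent by brightfield microscopy, fitted against DMSO.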

Measured: AC50

Chain of Cellular tumor antigen p53 (Homo sapiens) (P04637 whole entry, looked up): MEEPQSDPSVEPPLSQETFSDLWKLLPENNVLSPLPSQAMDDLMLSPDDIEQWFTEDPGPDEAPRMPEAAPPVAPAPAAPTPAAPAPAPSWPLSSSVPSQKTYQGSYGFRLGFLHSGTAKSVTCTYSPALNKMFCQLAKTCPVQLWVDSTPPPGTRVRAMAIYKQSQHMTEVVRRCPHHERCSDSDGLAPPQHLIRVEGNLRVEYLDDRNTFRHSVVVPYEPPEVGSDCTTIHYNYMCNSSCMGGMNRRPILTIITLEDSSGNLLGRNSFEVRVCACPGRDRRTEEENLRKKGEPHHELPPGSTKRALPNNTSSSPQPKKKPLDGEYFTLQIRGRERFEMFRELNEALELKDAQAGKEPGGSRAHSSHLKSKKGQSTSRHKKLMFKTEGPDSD

Cc1cc(F)ccc1-c1cc(N2CC[C@@H](O)[C@H]2CO)ncc1N(C)C(=O)C(C)(C)c1cc(C(F)(F)F)cc(C(F)(F)F)c1
active: [1] 23.3 µM | [2] 11 µM | [3] 21.8 µM | [4] 30.7 µM | [5] 45.3 µM | [6] 27.3 µM | [7] 36 µM | [8] 23.7 µM | [9] 26.4 µM
inactive: [10] | [11] | [12] | [13] | [14] | [15] | [16]

CC1(C)NC(=O)N(c2ccc([N+](=O)[O-])c(C(F)(F)F)c2)C1=O
not listed: [12] | [20]
inactive: all other assays above

O=c1[nH]sc2ccccc12
not listed: [12]
inactive: all other assays above

C[C@]12CC[C@@H]3c4ccc(O)cc4CC[C@H]3[C@@H]1CC[C@H]2O
active: [3] 15.9 µM | [5] 67.5 µM and 15.8 µM | [7] 73.4 µM and 16.7 µM | [9] 26.2 µM
not listed: [8]
inactive: all other assays above

O=C(O)Cc1cc(I)c(Oc2ccc(O)c(I)c2)c(I)c1
active: [2] 2.06 µM and 5.75 µM | [3] 899 nM and 4.4 µM | [4] 15.9 µM | [5] 1.64 µM and 8.48 µM | [6] 19 µM and 5.82 µM | [7] 1.95 µM and 16.7 µM | [8] 21.8 µM | [9] 3.33 µM and 5.61 µM | [12] 0.0871 µM | [20] 0.0814 µM | [14] 0.089 µM
inactive: [1] | [4] | [8] | [10] | [11] | [13] | [15] | [17] | [18] | [16] | [19]

Cc1ncc(CO)c(CO)c1O
inactive: all assays above

c1ccc(C[n+]2cccc3ccccc32)cc1
not listed: [6] | [20]
inactive: all other assays above

CC/C(=C(/CC)c1ccc(O)cc1)c1ccc(O)cc1
active: [2] 62 µM and 73.4 µM | [3] 3.29 µM and 5.64 µM | [5] 11.8 µM and 14 µM | [6] 46 µM | [7] 17.3 µM and 4.28 µM | [8] 75.1 µM | [9] 38.3 µM and 8.57 µM | [10] 10.8 µM
inactive: [1] | [4] | [6] | [8] | [11] | [12] | [20] | [14] | [15] | [17] | [18] | [19]

CO[C@H]1/C=C/O[C@@]2(C)Oc3c(C)c(O)c4c(O)c(c(/C=N/N5CCN(C)CC5)c(O)c4c3C2=O)NC(=O)/C(C)=C\C=C\[C@H](C)[C@H](O)[C@@H](C)[C@@H](O)[C@@H](C)[C@H](OC(C)=O)[C@@H]1C
not listed: [18]
inactive: all other assays above

Cc1c2ccccc2c(C)c2c1ccc1ccccc12
inactive: [1] | [2] | [4] | [6] | [7] | [8] | [10] | [11] | [12] | [13] | [20] | [14] | [15] | [18] | [16] | [19]
active: [1] 56.2 µM | [3] 14.6 µM and 37.7 µM | [4] 61.5 µM | [5] 29.5 µM and 52.5 µM | [6] 56.3 µM | [7] 41.7 µM | [9] 43.2 µM and 30.5 µM | [17] 4.18 µM
